# What was measured:
# Assay in all cases: DAPPL (digital affinity profiling via proximity ligation, sequencing); 10 mM Tris-HCl pH 7.5, 50 mM NaCl, 1 mM DTT, 4% glycerol, room temperature, 30 min; GST-TFs on glutathione beads, 16-mer random dsDNA library, 0.1% formaldehyde crosslink after washing; high values mean tight binding
# [1] = target: T1, FLI1 (Homo sapiens, UniProt Q01543 1-452); conditions: protein: recombinant; tags: N-terminal GST; dsDNA, one strand shown
# T1 sequence: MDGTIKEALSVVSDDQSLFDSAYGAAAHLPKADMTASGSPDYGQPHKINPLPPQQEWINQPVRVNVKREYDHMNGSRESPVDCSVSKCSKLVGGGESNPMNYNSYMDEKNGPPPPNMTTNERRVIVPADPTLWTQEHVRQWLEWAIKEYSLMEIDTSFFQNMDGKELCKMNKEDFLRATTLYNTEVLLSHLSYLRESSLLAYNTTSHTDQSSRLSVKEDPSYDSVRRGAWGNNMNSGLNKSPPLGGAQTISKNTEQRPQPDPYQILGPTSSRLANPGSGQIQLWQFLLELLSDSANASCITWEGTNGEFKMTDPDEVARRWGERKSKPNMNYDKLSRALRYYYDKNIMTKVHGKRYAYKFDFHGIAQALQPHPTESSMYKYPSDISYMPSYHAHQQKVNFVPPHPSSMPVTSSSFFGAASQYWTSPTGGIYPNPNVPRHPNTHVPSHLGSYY
# Outline: (§1)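 After expression in yeast as GST fusions, human transcription factors were bound to glutathione beads, DNA-barcoded and mixed with a tag-only sample. The pools were incubated with 200 nmole of a 16-mer random double-stranded DNA library in Tris/NaCl/DTT/glycerol buffer (30 min, room temperature), washed and crosslinked with 0.1% formaldehyde. Proximity ligation with BsaI/T4 ligase ran for 1 h at 37 °C, before PCR amplification and sequencing on an Illumina NextSeq500. Binding signal is a hexamer's read frequency for a factor divided by its frequency for the tag-only sample.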
# [2] = target: ELF1 (Homo sapiens, UniProt P32519 1-619); conditions: protein: recombinant; tags: N-terminal GST; dsDNA, one strand shown
# Outline: as §1
# [3] = target: T2, EHF (Homo sapiens, UniProt Q9NZC4 1-300); conditions: protein: recombinant; tags: N-terminal GST; dsDNA, one strand shown
# T2 sequence: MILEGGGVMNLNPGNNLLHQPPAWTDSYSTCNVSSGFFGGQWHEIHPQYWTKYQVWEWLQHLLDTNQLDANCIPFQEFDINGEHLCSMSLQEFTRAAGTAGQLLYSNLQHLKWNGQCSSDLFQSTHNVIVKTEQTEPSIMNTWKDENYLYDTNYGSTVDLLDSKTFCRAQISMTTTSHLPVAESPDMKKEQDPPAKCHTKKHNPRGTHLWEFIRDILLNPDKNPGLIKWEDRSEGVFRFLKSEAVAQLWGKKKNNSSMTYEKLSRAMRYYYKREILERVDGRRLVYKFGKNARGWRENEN
# Outline: as §1
# [4] = target: SPI1 (Homo sapiens, UniProt P17947 1-270); conditions: protein: recombinant; tags: N-terminal GST; dsDNA, one strand shown
# Outline: as §1
# [5] = target: SPIB (Homo sapiens, UniProt Q01892 1-262); conditions: protein: recombinant; tags: N-terminal GST; dsDNA, one strand shown
# Outline: as §1
# [6] = target: T3, ELK3 (Homo sapiens, UniProt P41970 1-407); conditions: protein: recombinant; tags: N-terminal GST; dsDNA, one strand shown
# T3 sequence: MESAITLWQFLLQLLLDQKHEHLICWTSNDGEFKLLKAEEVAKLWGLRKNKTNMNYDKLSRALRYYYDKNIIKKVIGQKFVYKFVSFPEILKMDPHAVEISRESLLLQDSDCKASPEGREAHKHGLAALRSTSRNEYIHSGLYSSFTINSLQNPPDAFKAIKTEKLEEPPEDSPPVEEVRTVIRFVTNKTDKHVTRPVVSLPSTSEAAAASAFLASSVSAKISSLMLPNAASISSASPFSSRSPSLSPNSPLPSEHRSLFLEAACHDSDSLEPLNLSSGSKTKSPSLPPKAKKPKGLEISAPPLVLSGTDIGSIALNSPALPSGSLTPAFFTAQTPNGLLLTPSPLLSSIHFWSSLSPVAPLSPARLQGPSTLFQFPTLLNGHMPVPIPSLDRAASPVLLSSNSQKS
# Outline: as §1
# [7] = target: T4, FEV (Homo sapiens, UniProt Q99581 1-238); conditions: protein: recombinant; tags: N-terminal GST; dsDNA, one strand shown
# T4 sequence: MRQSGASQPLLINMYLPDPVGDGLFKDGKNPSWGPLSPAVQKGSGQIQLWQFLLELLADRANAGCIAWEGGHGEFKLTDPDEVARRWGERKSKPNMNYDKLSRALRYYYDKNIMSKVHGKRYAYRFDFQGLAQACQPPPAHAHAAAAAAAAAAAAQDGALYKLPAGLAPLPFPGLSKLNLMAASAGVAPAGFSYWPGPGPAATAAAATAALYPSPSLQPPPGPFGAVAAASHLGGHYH
# Outline: as §1
# [8] = target: ETV5 (Homo sapiens, UniProt P41161 1-510); conditions: protein: recombinant; tags: N-terminal GST; dsDNA, one strand shown
# Outline: as §1
# [9] = target: HSF1 (Homo sapiens, UniProt Q00613 1-529); conditions: protein: recombinant; tags: N-terminal GST; chain copies: 3; dsDNA, one strand shown
# Outline: as §1
# [10] = target: T5, SPIC (Homo sapiens, UniProt Q8N5J4 1-248); conditions: protein: recombinant; tags: N-terminal GST; dsDNA, one strand shown
# T5 sequence: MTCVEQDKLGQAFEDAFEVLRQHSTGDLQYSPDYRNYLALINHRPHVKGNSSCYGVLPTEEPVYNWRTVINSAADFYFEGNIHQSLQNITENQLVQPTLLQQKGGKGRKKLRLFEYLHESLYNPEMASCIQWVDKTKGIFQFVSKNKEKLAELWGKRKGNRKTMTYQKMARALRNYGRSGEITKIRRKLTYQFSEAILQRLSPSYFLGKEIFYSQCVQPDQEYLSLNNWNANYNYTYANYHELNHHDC
# Outline: as §1
# [11] = target: ELF4 (Homo sapiens, UniProt Q99607 1-663); conditions: protein: recombinant; tags: N-terminal GST; dsDNA, one strand shown
# Outline: as §1
# [12] = target: T6, ELK4 (Homo sapiens, UniProt P28324-2 1-405); conditions: protein: recombinant; tags: N-terminal GST; dsDNA, one strand shown
# T6 sequence: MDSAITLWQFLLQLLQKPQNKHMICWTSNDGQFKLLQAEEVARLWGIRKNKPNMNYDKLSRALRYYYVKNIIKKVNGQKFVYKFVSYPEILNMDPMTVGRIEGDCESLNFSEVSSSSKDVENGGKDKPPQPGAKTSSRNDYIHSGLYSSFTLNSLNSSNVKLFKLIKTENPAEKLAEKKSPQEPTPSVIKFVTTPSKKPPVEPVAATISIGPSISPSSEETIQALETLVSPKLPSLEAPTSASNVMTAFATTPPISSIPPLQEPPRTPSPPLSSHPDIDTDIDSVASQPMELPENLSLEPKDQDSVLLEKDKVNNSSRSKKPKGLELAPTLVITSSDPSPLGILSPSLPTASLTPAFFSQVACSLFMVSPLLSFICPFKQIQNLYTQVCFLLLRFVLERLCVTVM
# Outline: as §1
# [13] = target: T7, ETV2 (Homo sapiens, UniProt O00321 1-342); conditions: protein: recombinant; tags: N-terminal GST; dsDNA, one strand shown
# T7 sequence: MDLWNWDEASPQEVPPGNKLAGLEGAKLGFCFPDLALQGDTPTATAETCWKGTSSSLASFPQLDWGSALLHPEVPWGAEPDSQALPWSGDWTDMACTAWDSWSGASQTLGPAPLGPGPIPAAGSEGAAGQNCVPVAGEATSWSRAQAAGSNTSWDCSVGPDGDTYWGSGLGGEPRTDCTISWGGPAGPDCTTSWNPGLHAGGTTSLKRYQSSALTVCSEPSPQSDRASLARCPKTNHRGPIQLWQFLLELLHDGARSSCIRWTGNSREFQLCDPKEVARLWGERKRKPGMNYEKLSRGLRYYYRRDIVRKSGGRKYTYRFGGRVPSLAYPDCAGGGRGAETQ
# Outline: as §1
# [14] = target: T8, ELF3 (Homo sapiens, UniProt P78545 1-371); conditions: protein: recombinant; tags: N-terminal GST; dsDNA, one strand shown
# T8 sequence: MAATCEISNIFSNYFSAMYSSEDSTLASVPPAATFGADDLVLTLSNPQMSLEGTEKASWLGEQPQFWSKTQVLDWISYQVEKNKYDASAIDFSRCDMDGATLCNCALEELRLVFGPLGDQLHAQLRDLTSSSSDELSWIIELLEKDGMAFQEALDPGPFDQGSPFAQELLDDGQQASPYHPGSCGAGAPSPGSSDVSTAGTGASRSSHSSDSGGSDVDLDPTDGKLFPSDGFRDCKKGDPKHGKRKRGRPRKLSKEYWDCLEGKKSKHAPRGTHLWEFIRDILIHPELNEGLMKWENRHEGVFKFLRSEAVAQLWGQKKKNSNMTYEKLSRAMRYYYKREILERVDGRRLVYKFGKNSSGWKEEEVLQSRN
# Outline: as §1
# [15] = target: CRX (Homo sapiens, UniProt O43186 1-299); conditions: protein: recombinant; tags: N-terminal GST; dsDNA, one strand shown
# Outline: as §1
# [16] = target: ETV1 (Homo sapiens, UniProt P50549 1-477); conditions: protein: recombinant; tags: N-terminal GST; dsDNA, one strand shown
# Outline: as §1
# ELF4, sequence (Q99607 whole entry): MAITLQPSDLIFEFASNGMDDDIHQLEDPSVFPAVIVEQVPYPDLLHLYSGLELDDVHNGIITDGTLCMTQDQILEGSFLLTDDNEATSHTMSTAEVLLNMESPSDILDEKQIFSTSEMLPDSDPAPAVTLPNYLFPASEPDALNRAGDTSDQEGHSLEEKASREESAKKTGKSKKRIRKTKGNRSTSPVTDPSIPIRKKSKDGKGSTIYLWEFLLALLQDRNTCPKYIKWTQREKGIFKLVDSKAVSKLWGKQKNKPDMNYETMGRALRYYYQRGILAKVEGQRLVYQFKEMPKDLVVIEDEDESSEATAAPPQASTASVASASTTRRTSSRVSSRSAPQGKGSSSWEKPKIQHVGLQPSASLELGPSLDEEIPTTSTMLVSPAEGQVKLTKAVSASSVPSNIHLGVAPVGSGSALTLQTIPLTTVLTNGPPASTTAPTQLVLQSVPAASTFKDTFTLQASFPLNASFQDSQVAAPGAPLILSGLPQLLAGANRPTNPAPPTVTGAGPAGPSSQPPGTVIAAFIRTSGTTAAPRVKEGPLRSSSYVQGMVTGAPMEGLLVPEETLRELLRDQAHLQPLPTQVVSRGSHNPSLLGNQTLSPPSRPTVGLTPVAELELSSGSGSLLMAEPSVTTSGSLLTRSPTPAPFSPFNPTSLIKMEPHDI
# ETV1, sequence (P50549 whole entry): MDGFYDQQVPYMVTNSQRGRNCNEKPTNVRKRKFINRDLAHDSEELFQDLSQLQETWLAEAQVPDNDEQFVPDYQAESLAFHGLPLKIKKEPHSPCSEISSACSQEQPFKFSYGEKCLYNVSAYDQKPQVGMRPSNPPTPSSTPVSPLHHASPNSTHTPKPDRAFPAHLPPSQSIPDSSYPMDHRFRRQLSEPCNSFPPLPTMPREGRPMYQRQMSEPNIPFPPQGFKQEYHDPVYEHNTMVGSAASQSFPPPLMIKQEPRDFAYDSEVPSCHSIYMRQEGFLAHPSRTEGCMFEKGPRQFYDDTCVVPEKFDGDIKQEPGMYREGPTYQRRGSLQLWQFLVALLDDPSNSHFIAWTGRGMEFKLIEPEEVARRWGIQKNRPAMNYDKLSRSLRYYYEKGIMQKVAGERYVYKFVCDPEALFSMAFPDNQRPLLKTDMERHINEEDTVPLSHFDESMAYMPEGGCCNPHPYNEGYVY
# SPIB, sequence (Q01892 whole entry): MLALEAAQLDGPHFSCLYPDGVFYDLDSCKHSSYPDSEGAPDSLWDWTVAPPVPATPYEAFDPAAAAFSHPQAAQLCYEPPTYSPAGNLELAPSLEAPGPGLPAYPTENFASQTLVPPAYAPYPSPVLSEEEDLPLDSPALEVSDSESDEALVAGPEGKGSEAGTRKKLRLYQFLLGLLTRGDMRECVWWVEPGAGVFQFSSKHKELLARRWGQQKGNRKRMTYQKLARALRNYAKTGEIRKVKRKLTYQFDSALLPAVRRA
# HSF1, sequence (Q00613 whole entry): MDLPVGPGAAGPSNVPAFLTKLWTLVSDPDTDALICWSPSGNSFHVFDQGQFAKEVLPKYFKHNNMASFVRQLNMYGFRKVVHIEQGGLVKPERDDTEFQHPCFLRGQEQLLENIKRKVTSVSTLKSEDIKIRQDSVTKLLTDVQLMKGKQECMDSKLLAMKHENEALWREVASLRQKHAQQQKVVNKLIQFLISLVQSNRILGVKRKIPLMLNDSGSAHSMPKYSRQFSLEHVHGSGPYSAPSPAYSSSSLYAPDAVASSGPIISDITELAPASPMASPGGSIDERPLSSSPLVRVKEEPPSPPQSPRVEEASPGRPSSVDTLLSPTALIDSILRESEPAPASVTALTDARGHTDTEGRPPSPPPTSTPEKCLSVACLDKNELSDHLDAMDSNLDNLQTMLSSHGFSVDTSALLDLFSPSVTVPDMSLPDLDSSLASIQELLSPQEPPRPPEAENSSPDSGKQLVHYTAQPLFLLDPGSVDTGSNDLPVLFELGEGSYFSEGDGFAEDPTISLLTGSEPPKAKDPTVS
# ETV5, sequence (P41161 whole entry): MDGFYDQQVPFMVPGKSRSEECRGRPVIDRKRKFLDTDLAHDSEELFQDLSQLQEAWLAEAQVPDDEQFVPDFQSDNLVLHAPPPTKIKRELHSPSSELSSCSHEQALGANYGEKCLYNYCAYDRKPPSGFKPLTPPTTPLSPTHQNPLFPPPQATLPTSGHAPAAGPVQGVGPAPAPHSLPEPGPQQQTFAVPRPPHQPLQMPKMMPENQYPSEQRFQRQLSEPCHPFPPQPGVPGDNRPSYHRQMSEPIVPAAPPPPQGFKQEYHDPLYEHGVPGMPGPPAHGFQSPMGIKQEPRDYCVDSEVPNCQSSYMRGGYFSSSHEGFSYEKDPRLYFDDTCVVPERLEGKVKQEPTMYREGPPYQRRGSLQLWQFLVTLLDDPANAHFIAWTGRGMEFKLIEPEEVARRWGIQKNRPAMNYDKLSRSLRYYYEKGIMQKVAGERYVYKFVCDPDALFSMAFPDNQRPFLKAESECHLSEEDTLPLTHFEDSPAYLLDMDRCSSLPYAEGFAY
# CRX, sequence (O43186 whole entry): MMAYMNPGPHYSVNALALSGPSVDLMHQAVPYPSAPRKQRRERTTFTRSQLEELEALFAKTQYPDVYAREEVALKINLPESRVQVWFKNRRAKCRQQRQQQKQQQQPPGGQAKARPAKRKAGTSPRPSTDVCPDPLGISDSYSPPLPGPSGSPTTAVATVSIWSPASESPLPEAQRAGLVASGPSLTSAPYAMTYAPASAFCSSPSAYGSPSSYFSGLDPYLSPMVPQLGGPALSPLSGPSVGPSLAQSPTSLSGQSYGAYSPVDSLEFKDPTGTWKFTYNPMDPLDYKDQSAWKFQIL
# ELF1, sequence (P32519 whole entry): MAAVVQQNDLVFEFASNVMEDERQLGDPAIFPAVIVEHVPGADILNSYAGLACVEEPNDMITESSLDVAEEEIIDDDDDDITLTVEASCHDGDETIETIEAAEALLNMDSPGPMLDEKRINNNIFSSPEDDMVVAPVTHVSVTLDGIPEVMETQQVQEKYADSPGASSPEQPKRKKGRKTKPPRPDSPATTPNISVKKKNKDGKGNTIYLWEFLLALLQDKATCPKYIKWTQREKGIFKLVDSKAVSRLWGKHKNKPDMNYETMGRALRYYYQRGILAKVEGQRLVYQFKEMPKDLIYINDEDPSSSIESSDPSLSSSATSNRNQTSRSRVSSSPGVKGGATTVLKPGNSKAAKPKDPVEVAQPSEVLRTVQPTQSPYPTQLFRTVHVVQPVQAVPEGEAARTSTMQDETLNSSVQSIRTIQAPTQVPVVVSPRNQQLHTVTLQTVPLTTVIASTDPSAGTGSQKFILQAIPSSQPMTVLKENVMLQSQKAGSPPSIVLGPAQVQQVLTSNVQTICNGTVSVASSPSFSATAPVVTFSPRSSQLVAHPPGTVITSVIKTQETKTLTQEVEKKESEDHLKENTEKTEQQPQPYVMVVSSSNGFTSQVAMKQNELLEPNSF
sequence,measurement,setting,value
CATCGA,binding signal,[1],"1.12 fold enrichment (6-mer frequency, TF over GST control)"
same,binding signal,[2],"1.12 fold enrichment (6-mer frequency, TF over GST control)"
same,binding signal,[3],"1.16 fold enrichment (6-mer frequency, TF over GST control)"
same,binding signal,[4],"1.09 fold enrichment (6-mer frequency, TF over GST control)"
same,binding signal,[5],"1.03 fold enrichment (6-mer frequency, TF over GST control)"
same,binding signal,[6],"1.03 fold enrichment (6-mer frequency, TF over GST control)"
same,binding signal,[7],"1.05 fold enrichment (6-mer frequency, TF over GST control)"
same,binding signal,[8],"1.17 fold enrichment (6-mer frequency, TF over GST control)"
same,binding signal,[9],"1.42 fold enrichment (6-mer frequency, TF over GST control)"
same,binding signal,[10],"1.06 fold enrichment (6-mer frequency, TF over GST control)"
same,binding signal,[11],"1.12 fold enrichment (6-mer frequency, TF over GST control)"
same,binding signal,[12],"1.06 fold enrichment (6-mer frequency, TF over GST control)"
same,binding signal,[13],"1.16 fold enrichment (6-mer frequency, TF over GST control)"
same,binding signal,[14],"1.04 fold enrichment (6-mer frequency, TF over GST control)"
same,binding signal,[15],"1.05 fold enrichment (6-mer frequency, TF over GST control)"
same,binding signal,[16],"1.05 fold enrichment (6-mer frequency, TF over GST control)"

# From article PMC7862700, “An all-to-all approach to the identification of sequence-specific readers for epigenetic DNA modifications on cytosine”
